Source: PubChem (National Center for Advancing Translational Sciences (NCATS))
Shown are actives, neighbours in structure and some others; about 8% of the full set was active somewhere.
FBPA coupling cs: inhibits coupling enzyme system, counter-screen for aldolase hits; coupling enzyme system counterscreen, AmpLite Red fluorescence; activity change, negative = inhibition, % at 58.2 µM, hits read low; hit rate 0.67% among 290,000; AID 2472; in the data active = activity change below about -30%
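Final compound at 57.5 uM, incubated 10 min at RT with coupling enzyme reagent (glyceraldehyde-3-phosphate), then 20 min with substrate and AmpLite Red detection. Fluorescence read at 525/598 nm; tests interference with the coupling assay, not aldolase inhibition.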
ELG1 DNA repair: inhibitors of ELG1-dependent DNA repair in HEK293T cells | HEK293T ELG1-luciferase reporter, luminescence, 16 h; DNA damage induced by 5-fluorouridine | Potency, µM (highest dose often 46.1 µM), for inactives: at the highest dose activity change, negative = inhibition, usual class: inhibitors | hit rate 2.3% among 330,000 | AID 504467; also: potency is read from the fitted curve at half-maximal effect; nearly all actives have a fitted effect of over 55% in size
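Cells (2,000 per well) received 5-fluorouridine plus test compound or DMSO and were incubated 16 hr at 37 °C, 5% CO2. Luciferase activity was read by luminescence 30 min after ONE-Glo addition; signal suppression marked inhibition of damage-induced ELG1 function.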
RORgamma inh: ROR gamma (mouse) transcription inhibition; P51450; Drosophila S2 Gal4-RORgamma UAS-luciferase reporter, 20 h; Potency, µM (series often up to 53.6 µM), without a hit: at the top dose activity change, negative = inhibition, hits mostly inhibitors; hit rate 5.4% among 310,000; AID 2551; also: potency is read from the fitted curve at half-maximal effect; nearly all actives have a fitted effect of over 60% in size
Target sequence (P51450 whole entry, looked up, the tested form may be a part): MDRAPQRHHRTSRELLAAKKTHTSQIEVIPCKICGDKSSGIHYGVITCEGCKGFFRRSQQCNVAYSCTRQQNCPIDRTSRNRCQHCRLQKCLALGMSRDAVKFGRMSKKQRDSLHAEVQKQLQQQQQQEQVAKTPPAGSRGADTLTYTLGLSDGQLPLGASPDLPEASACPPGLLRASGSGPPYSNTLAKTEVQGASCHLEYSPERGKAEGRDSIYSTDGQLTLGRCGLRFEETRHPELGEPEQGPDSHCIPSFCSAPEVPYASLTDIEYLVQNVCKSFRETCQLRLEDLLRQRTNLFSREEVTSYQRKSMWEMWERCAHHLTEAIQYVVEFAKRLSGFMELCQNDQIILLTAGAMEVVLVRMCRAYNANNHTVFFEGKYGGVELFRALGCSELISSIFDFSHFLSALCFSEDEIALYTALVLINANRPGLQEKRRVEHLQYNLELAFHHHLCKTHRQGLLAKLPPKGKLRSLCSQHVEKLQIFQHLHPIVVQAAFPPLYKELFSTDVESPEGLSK
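Stably transfected Drosophila Schneider cells are the test system, with ROR gamma fused to Gal4 and luciferase under UAS control; luminescence is read after 20 hr of 700 uM copper sulfate induction at ambient temperature.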
TSHR antag: antagonists of human thyroid stimulating hormone receptor; P16473; TSHR-expressing cells, TSH-stimulated cAMP HTRF, 2 h; hits give low values; activity change, negative = inhibition, % at 11.5 µM; hit rate 0.2% among 330,000;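 active = activity change below a set negative limit, meaning inhibition stronger than a set level, cut at about -70% in these data; inconclusive = activity change between two set negative limits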
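TSHR-expressing cells were treated with compounds, then stimulated with TSH at EC80 (4nM final) for 2 hours at 37 deg C. Cellular cAMP was measured by HTRF competition between lysate cAMP and cAMP-d2 for a cryptate-labelled anti-cAMP antibody.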
Gal4-VP16 FLuc: counter-screen for ROR gamma inhibitors: Gal4-VP16 reporter. Drosophila S2 Gal4-VP16 UAS-luciferase, luminescence, 20 h. Potency, µM (top dose mostly 53.6 µM), without a hit: at the top dose activity, negative = inhibition, hits mostly inhibitors. hit rate 3.5% among 310,000. AID 2546;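 also: Gal4-VP16 expression switched on by copper sulfate through the metallothionein promoter; potency is read from the fitted curve at half-maximal effect; nearly all actives have a fitted effect of over 50% in size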
* marks the source's active call; other numbers are inactive results; ? = inconclusive; · = no result given; [ ] = dose if it differs, or a comment. Unless noted, calls follow the shape of the dose curve; as a rule, active = well fitted curve in the direction sought with a large enough effect; inconclusive = small, poorly fitted or top-dose-only effect, or another doubt; inactive = no such curve, though single readings can be large; an effect the other way counts as inactive or inconclusive. % is scaled to controls: 0 for no effect and ±100 for the full control effect.

SMILES | FBPA coupling cs | ELG1 DNA repair | RORgamma inh | TSHR antag | Gal4-VP16 FLuc
CC(C)c1ccc(/C=C/C(=O)NC(=S)NN2CCOCC2)cc1 | · | ? | 4µM* | -22 | 4.5µM*
CCOC(=O)c1ccc(NC(=S)NNC(=O)c2cc(-c3cccnc3)nc3ccccc23)cc1 | · | 15µM* | -34% | -25 | -13%
NNC(=S)NC1CCCCCCCCCCC1 | 1 | ? | 0.28µM* | -8 | 2.8µM*
O=C(Oc1cccc2cccnc12)c1cccc([N+](=O)[O-])c1 | -5 | 11% | 3.5µM* | 5 | 3.2µM*
Cc1ccc(/C=C2\S/C(=N/S(=O)(=O)c3cccs3)NC2=O)cc1 | 14 | -1% | 42% | -13 | -4%
O=C(c1cc(-c2ccc(Br)cc2)n[nH]1)N1CCN(C(=O)c2ccccc2Br)CC1 | 2 | ? | 21% | -4 | -9%
CSCC[C@H](NC(=O)OC(C)(C)C)c1nnc(SCC(N)=O)o1 | 3 | 3% | -13% | 21 | -6%
COc1ccc(N2CCN(C(=O)C3CCCN(S(=O)(=O)c4ccc(C)cc4)C3)CC2)cc1 (stereo unspecified) | 0 | 21µM* | ? | 1 | ?
CNc1cc(OC)c(C(=O)N[C@@H]2CCN(Cc3ccccc3)[C@H]2C)cc1Cl | 0 | · | 2% | · | -1%
COc1cccc(NC2C=CS(=O)(=O)C2)c1 (stereo unspecified) | 1 | -12% | 16% | 19 | 5%
NS(=O)(=O)c1ccc(CCNC(=O)c2ccc(Cl)s2)cc1 | 1 | -2% | 3% | 4 | -1%
CC1=NN(C(=O)c2csc(C(C)C)c2)C(O)(C(F)(F)F)C1 (stereo unspecified) | 1 | 6% | 5µM* | 11 | 4.5µM*
CCOC(=O)C1=C(C)Nc2nnnn2C1c1cccc(OC)c1OC (stereo unspecified) | 1 | -27% | 43% | 19 | 2%
CCCOc1ccc(N2C(=O)CC(N(Cc3ccc(OC)cc3)C(=S)Nc3ccccc3)C2=O)cc1 (stereo unspecified) | -8 | ? | ? | -4 | ?
CCOC(=O)c1ccc(NC(=O)CN2C(=O)NC3(CCCCCCC3)C2=O)cc1 | · | 8% | · | 13 | ·
Cc1ccc(C(C)C)c(OCC(=O)NC2CCN(C)CC2)c1 | · | 6% | -10% | -3 | -2%
O=C(N/N=C/c1ccco1)c1cccc([N+](=O)[O-])c1 | 3 | 3% | ? | 6 | -28%
Cc1ccc2oc(-c3ccc(NC(=O)CC(C)C)cc3)nc2c1 | 3 | ? | 0.28µM* | -18 | 1.1µM*
CC(/C=C/c1ccccc1F)=N\NC(=O)c1ccccc1 | 0 | ? | 3.2µM* | -7 | 7.1µM*
Cc1noc(C)c1-c1ccc2ncnc(NCC3CCN(C)CC3)c2c1 | -4 | · | -25% | · | 1%
Cc1cc(Nc2ncc(Cl)cc2Cl)n(-c2ccccc2C)n1 | -4 | 9% | 8.9µM* | 12 | ?
CCCCn1c(N)c(N(CCOC)C(=O)c2ccc(N3CCCC3)c([N+](=O)[O-])c2)c(=O)[nH]c1=O | · | 14% | · | 1 | ·
C[Si](C)(C)O[Si](C)(C)C | · | · | 2%[10 µM] | · | -5%
O=C(Nc1nc(-c2ccccn2)cs1)c1cccc(-n2cnnn2)c1 | -7 | ? | 5µM* | 1 | -5%
O=C(NNc1ncnc2c1cnn2-c1cccc(Cl)c1)c1ccco1 | 1 | -3% | 5µM* | 1 | 7.1µM*
SMILES | FBPA coupling cs | ELG1 DNA repair | RORgamma inh | TSHR antag | Gal4-VP16 FLuc
O=C(Nc1nc2ccccc2[nH]1)c1cc(F)cc(F)c1 | -1 | ? | -24% | -3 | ?
O=[N+]([O-])C(=C1SCCS1)C(=C(Cl)Cl)N1CCCCC1 | 5 | 1% | -6% | -30 | -26%
Cc1cc(=O)[nH]c(N=N/C(=N/Nc2ccccc2C)c2ccccc2)n1 | -1 | ? | 2.5µM* | 7 | 5µM*
O=C(NNC(=O)C(c1ccccc1)c1ccccc1)c1ccccn1 | -1 | 13% | 5.6µM* | 1 | ?
CC(=O)N1CCN(c2ccc([N+](=O)[O-])cc2)CC1 | 5 | -5% | -19% | -23 | 23%
O=C(N/N=C\c1ccccn1)C1COc2cc3ccccc3cc2O1 (stereo unspecified) | -4 | 12% | 4.5µM* | 30 | ?
Cc1cc(=O)[nH]c(SCC(=O)Nc2ccccc2C)n1 | 5 | -7% | -2% | -5 | 0%
Clc1c(CSc2nc3ccccc3o2)nc2ccccn12 | 2 | ? | ? | -49 | 7.1µM*
O=C(Nc1ccccc1C(=O)O)c1ccc2ccccc2n1 | -40* | ? | ? | 5 | ?
NNC(=O)c1cc2ccccc2cc1NS(=O)(=O)c1ccccc1 | -3 | -2% | 20µM* | -12 | ?
COc1ccc(CCNC(=O)c2nn(C)c3c2CS(=O)(=O)c2ccccc2-3)c(OC)c1 | 1 | 23µM* | 26% | -6 | -12%
COc1cc(/C(C)=N/NC(=S)NC(C)C)cc(OC)c1OC | -1 | ? | 3.2µM* | 7 | 5µM*
CN1[C@@H]2CC[C@H]1CC(OC(=O)[C@@H](O)c1ccccc1)C2 (stereo partly specified) | 3 | · | -18%[10 µM] | · | 1%
COc1ccc(-c2nnc(NC(=O)c3ccc(S(=O)(=O)N4COCC4(C)C)cc3)o2)cc1 | 1 | -25% | 0.22µM* | -7 | 0.4µM*
Cc1cc(N/N=C/c2ccc(F)cc2)nc(NCc2ccccc2)n1 | -8 | 0% | 11µM* | -5 | ?
O=C(Nc1cccnc1)c1cc2c(ccc3ccccc32)o1 | -2 | · | 1.4µM* | · | ?
COc1ccc(Cn2c(SCc3cc(C)ccc3C)nc3cc(OC)c(OC)cc3c2=N)cc1 | -3 | ? | 34% | 25 | -6%
O=C(Nc1ccccc1N1CCCCC1)c1ccco1 | -2 | -1% | 4% | -7 | -1%
O=c1[nH]cnc2c1C1(CCCC1)Cc1ccccc1-2 | -9 | 10% | -2% | -11 | -9%
Cc1ccc(-c2ccc(/C=N\NC(=O)c3cc4c(ccc5ccccc54)o3)o2)cc1[N+](=O)[O-] | 1 | ? | -19% | 17 | -16%
COc1ccc(CC2=C(O)c3ccccc3C(=O)C2=O)cc1 | -2 | -6% | ? | 6 | -26%
COc1ccc(/C=C(/C(=O)Nc2ccccc2C(=O)NC(C)C)c2ccccc2)cc1 | 0 | ? | ? | 1 | -4%
Cc1nc(N2CCN(c3ccccn3)CC2)c2c(C)c(C(=O)Nc3c(F)cc(F)cc3Br)sc2n1 | 0 | 23µM* | 13% | -22 | 25%
COc1ccc(NC(=O)CSc2nncc3ccccc23)cc1 | 1 | 12% | 35% | -5 | 2%
CN(C)S(=O)(=O)c1cccc(-c2nn(-c3ccccc3)cc2/C=C(\C#N)c2nc3ccccc3[nH]2)c1 | -2 | 2.6µM* | 25% | -6 | -9%
Cc1ccc2c(Cl)cc(Cl)c(OCC(=O)Nc3cccc(S(N)(=O)=O)c3)c2n1 | 2 | ? | 14µM* | -2 | ?
COCCOCCn1c(CCCO)nc2ccccc21 | 0 | -14% | -24% | 3 | 2%
